Out of some 5,500 compounds screened, about 2,000 (36%) were called active. Not shown: some 18% with an inconclusive outcome. Cut-off read from the data, not from the text of the source: active = normalized growth mostly below about 0.91 (no sharp cut-off); inconclusive = no clear call, values can overlap the other calls; inactive = mostly above about 0.92. The list shows a part of the results.
Assay: chemical genetic growth profiling, strain panel (AID 1159580);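 note: tested at 20 µM; growth read once vehicle control cultures reached saturation at 30 °C; 1 = growth at the plate median or of vehicle wells; lower values mean less growth of the strain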
Settings: S. cerevisiae deletion strains, growth OD

Measured: normalized growth

Cc1nc2c(OCc3ccccc3)cccn2c1CC#N
inactive: locus YAL040C, strain CLN3, active compounds read low 0.99 | locus YCL061C, strain MRC1 (second series), active compounds read low 0.996 | locus YDR363W, strain ESC2, active compounds read low 0.987 | locus YER002W, strain NOP16, active compounds read low 0.991 | locus YGR078C, strain PAC10, active compounds read low 0.996 | locus YMR263W, strain SAP30, active compounds read low 1 | locus YMR307W, strain GAS1, active compounds read low 0.974 | locus YNL153C, strain GIM3, active compounds read low 0.994 | locus YNL175C, strain NOP13, active compounds read low 0.991 | locus YNL197C, strain WHI3, active compounds read low 1 | locus YNL224C, strain SQS1, active compounds read low 0.995 | locus YNL322C, strain KRE1, active compounds read low 1.01 | locus YOR083W, strain WHI5 (second series), active compounds read low 0.97 | locus YPL241C, strain CIN2, active compounds read low 1

C/C(=N/Nc1nc(C(C)(C)C)cs1)c1ccc(Cl)c(Cl)c1
active: locus YHR030C, strain SLT2, active compounds read low 0.753 | locus YLR113W, strain HOG1, active compounds read low 0.803 | locus YPL256C, strain CLN2, active compounds read low 0.757
inactive: locus YAR019C, strain CDC15, active compounds read low 0.986 | locus YBL105C, strain PKC1, active compounds read low 0.983 | locus YBR135W, strain CKS1, active compounds read low 0.994 | locus YBR136W, strain MEC1, active compounds read low 0.99 | locus YBR160W, strain CDC28, active compounds read low 0.987 | locus YDL017W, strain CDC7, active compounds read low 0.981 | locus YDL028C, strain MPS1, active compounds read low 0.996 | locus YDL101C, strain DUN1, active compounds read low 0.981 | locus YDL108W, strain KIN28, active compounds read low 0.994 | locus YDL132W, strain cdc53, active compounds read low 0.99 | locus YDL214C, strain PRR2, active compounds read low 0.919 | locus YDR052C, strain DBF4, active compounds read low 0.977 | locus YDR054C, strain cdc34, active compounds read low 0.978 | locus YDR226W, strain ADK1, active compounds read low 0.973 | locus YDR477W, strain SNF1, active compounds read low 0.944 | locus YER123W, strain YCK3, active compounds read low 0.844 | locus YER133W, strain GLC7, active compounds read low 0.943 | locus YFL009W, strain cdc4, active compounds read low 0.987 | locus YFL029C, strain CAK1, active compounds read low 0.981 | locus YFR003C, strain YPI1, active compounds read low 0.985 | locus YFR019W, strain FAB1, active compounds read low 0.91 | locus YFR028C, strain CDC14, active compounds read low 0.994 | locus YGR040W, strain KSS1, active compounds read low 0.945 | locus YGR052W, strain FMP48, active compounds read low 0.932 | locus YGR092W, strain DBF2, active compounds read low 0.923 | locus YHR079C, strain IRE1, active compounds read low 0.759 | locus YHR082C, strain KSP1, active compounds read low 0.965 | locus YHR205W, strain SCH9, active compounds read low 0.953 | locus YIL147C, strain SLN1, active compounds read low 0.993 | locus YJL095W, strain BCK1, active compounds read low 0.839 | locus YJL128C, strain PBS2, active compounds read low 0.954 | locus YJL157C, strain FAR1, active compounds read low 0.889 | locus YJR016C, strain ILV3, active compounds read low 0.993 | locus YJR066W, strain TOR1 (second series), active compounds read low 0.835 | locus YJR066W, strain TOR1, active compounds read low 0.891 | locus YKL048C, strain ELM1, active compounds read low 0.97 | locus YKL067W, strain YNK1, active compounds read low 0.949 | locus YKL101W, strain HSL1, active compounds read low 0.98 | locus YKL193C, strain SDS22, active compounds read low 0.991 | locus YKL203C, strain TOR2, active compounds read low 0.969 | locus YLR133W, strain CKI1, active compounds read low 0.933 | locus YLR403W, strain SFP1, active compounds read low 0.908 | locus YML070W, strain DAK1, active compounds read low 0.916 | locus YMR001C, strain CDC5, active compounds read low 0.983 | locus YMR205C, strain PFK2 (second series), active compounds read low 0.97 | locus YMR277W, strain FCP1, active compounds read low 0.986 | locus YNL006W, strain LST8, active compounds read low 0.986 | locus YNL020C, strain ARK1, active compounds read low 0.917 | locus YNL161W, strain CBK1, active compounds read low 0.99 | locus YNL183C, strain NPR1, active compounds read low 0.92 | locus YNL207W, strain RIO2, active compounds read low 0.976 | locus YNL222W, strain SSU72, active compounds read low 0.987 | locus YNL307C, strain MCK1 (second series), active compounds read low 0.899 | locus YOL078W, strain AVO1, active compounds read low 0.989 | locus YOL136C, strain PFK27, active compounds read low 0.871 | locus YOR061W, strain CKA2, active compounds read low 0.943 | locus YOR119C, strain RIO1, active compounds read low 1 | locus YOR231W, strain MKK1, active compounds read low 0.792 | locus YOR329C, strain SCD5, active compounds read low 0.981 | locus YPL031C, strain PHO85, active compounds read low 0.903 | locus YPL153C, strain RAD53, active compounds read low 0.932 | locus YPL204W, strain HRR25, active compounds read low 0.899 | locus YPL209C, strain IPL1, active compounds read low 0.987 | locus YPR025C, strain CCL1, active compounds read low 0.992 | locus YPR106W, strain ISR1, active compounds read low 0.983 | locus YPR111W, strain DBF20, active compounds read low 0.974 | strain NNK1, active compounds read low 0.974 | strain TSCII, active compounds read low 0.989

Source: PubChem BioAssay AID1159580 (chemical genetic matrix, 2015)
